Experimental data reported in the supplement of paper PMC10849652.
Of roughly 7,900 targets only a part is listed; those with a hit were picked by preference. About 0.6% of all pairs of compound and target were hits.

These targets were tested with CC(C)C1=C2N=C(C=C(N2N=C1)NCC3=CC=CC=C3)NCCCCCCN (assay: log2 fold change, soluble protein after heating vs DMSO (PISA); higher = thermal stabilisation; K562 cells, 10 uM, 30 min; active = over 0.2 and 3.5 SD of the protein, either way, in both replicates (recomputed)).
Outline: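 K562 cells at 2×10^6 cells/mL were treated with 10 μM compound for 30 min. Aliquots were heated for 3 min across 48°C-58°C, pooled, and extracted in PBS with 0.5% NP-40 at 4°C; soluble protein was the supernatant after 21,000xg for 90 min. Soluble protein was quantified by TMTpro 16plex LC-MS/MS with channel sums equalised, and reported as log2 fold change in thermal stability against DMSO controls, with values from duplicates.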

Sequence of UniProt O95772 (O95772 whole entry, looked up): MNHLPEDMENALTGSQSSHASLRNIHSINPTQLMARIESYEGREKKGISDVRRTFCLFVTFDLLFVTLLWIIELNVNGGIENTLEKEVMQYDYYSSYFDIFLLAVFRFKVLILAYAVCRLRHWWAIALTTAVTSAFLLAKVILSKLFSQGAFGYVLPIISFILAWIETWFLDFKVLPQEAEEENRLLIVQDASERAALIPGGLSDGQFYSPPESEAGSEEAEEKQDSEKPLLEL
Sequence of UniProt Q93075 (Q93075 whole entry, looked up): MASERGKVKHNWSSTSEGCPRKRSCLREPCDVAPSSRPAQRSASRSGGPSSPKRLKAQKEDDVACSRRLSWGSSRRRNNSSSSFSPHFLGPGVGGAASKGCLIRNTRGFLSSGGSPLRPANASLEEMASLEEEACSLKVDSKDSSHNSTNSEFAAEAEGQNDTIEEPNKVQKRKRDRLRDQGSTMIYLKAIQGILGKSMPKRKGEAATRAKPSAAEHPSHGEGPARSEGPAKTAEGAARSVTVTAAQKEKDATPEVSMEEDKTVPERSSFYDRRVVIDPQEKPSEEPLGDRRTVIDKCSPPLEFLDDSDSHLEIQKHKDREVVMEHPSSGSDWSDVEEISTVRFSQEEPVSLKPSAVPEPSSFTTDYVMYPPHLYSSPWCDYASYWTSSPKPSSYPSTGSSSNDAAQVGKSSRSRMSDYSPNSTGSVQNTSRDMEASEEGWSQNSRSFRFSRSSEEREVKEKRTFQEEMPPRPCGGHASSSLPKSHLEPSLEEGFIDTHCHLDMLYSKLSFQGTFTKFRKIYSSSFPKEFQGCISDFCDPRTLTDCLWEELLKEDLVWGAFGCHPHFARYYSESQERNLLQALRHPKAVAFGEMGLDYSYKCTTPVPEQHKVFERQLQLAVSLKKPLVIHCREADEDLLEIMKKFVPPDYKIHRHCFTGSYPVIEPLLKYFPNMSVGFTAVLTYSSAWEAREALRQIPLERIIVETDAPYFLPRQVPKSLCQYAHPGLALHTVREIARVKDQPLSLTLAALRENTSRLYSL
Sequence of UniProt Q96BZ9 (Q96BZ9 whole entry, looked up): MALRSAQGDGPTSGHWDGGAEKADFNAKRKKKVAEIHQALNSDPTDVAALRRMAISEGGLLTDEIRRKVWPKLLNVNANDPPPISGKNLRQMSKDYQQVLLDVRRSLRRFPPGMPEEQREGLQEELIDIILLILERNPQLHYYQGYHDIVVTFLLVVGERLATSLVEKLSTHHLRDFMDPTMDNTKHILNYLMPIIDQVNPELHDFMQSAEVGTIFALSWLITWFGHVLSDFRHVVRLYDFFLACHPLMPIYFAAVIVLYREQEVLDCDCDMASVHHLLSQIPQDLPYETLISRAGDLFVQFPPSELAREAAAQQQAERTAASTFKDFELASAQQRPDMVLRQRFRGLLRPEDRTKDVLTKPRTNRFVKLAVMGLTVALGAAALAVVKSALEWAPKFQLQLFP
Sequence of UniProt Q13247 (Q13247 whole entry, looked up): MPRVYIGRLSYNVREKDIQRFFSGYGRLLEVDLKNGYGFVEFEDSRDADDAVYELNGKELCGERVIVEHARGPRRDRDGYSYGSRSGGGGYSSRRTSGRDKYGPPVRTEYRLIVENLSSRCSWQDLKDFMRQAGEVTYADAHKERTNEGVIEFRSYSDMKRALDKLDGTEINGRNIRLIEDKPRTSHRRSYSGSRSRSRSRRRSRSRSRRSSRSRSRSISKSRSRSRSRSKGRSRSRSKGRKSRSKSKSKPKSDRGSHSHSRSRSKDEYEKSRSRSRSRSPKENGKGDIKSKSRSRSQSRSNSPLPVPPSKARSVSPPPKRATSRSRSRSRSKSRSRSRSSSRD
Sequence of UniProt Q9Y5W9 (Q9Y5W9 whole entry, looked up): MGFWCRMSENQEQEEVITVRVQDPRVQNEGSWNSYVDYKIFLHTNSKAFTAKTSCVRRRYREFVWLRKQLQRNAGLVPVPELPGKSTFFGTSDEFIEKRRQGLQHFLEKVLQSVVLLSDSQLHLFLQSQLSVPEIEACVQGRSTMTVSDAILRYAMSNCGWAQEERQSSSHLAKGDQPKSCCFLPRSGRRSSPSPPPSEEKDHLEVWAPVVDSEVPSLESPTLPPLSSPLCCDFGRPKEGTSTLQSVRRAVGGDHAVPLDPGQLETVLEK
Sequence of UniProt Q8N357 (Q8N357 whole entry, looked up): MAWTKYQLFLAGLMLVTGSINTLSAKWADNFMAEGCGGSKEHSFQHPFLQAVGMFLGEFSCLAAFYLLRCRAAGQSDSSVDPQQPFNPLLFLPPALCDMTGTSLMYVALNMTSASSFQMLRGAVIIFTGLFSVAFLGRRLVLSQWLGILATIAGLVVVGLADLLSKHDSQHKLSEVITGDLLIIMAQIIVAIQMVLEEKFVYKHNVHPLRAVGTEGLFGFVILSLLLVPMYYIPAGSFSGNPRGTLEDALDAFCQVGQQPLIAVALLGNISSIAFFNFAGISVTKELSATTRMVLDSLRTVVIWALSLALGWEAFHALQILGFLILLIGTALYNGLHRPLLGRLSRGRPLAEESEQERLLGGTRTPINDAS
Sequence of UniProt Q08170 (Q08170 whole entry, looked up): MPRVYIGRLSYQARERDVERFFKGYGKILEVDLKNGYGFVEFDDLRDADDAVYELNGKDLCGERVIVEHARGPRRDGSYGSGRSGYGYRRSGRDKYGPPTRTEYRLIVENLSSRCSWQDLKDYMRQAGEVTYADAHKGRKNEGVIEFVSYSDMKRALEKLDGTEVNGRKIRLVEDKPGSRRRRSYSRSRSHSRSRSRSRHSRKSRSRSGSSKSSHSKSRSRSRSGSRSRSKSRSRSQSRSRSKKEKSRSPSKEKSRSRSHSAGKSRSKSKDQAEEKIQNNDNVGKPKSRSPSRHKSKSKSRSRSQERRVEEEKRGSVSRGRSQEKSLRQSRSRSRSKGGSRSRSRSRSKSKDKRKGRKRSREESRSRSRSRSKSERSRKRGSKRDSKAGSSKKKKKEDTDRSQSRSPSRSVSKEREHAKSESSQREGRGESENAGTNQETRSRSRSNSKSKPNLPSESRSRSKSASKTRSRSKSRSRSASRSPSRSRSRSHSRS
Sequence of UniProt Q92844 (Q92844 whole entry, looked up): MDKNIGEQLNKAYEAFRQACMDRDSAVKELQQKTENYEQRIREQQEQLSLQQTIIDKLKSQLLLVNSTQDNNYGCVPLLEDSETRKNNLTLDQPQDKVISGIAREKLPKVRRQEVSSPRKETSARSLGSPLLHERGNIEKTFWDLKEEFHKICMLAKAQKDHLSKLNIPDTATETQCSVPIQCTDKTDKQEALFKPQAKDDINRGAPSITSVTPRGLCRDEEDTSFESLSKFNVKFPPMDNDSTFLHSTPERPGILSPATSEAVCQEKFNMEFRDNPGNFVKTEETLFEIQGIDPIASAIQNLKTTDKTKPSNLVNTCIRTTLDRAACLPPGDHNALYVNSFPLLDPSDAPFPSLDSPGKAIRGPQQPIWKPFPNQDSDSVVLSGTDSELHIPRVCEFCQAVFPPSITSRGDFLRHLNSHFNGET
Sequence of UniProt Q13242 (Q13242 whole entry, looked up): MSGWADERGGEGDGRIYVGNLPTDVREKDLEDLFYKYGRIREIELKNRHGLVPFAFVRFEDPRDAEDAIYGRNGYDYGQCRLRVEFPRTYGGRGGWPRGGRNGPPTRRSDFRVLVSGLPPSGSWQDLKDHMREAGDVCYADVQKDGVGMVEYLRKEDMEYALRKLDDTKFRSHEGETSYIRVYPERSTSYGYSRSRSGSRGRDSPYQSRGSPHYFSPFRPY
Sequence of UniProt Q9H2K8 (Q9H2K8 whole entry, looked up): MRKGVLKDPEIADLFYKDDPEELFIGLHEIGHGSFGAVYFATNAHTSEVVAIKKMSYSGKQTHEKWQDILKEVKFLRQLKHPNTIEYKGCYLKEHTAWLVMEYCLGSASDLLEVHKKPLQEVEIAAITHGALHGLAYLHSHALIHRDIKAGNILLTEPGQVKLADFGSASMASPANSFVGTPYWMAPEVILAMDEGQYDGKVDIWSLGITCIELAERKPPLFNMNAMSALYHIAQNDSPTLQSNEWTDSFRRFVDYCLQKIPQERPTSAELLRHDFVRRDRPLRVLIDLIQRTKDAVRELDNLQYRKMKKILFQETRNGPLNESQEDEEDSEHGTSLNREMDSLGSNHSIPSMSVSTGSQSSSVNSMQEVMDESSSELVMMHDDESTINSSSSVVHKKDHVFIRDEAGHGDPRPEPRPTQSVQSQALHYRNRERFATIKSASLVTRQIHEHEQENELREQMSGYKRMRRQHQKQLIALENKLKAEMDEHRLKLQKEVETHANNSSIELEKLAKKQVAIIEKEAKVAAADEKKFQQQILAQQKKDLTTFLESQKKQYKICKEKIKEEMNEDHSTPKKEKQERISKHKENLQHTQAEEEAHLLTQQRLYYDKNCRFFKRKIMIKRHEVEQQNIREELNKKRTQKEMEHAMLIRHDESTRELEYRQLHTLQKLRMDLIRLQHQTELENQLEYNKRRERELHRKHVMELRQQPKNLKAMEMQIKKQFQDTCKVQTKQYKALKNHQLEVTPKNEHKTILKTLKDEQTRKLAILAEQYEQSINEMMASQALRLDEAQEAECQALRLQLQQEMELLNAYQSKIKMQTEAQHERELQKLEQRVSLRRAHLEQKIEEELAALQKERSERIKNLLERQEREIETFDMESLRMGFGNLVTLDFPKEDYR
Sequence of UniProt P50225 (P50225 whole entry, looked up): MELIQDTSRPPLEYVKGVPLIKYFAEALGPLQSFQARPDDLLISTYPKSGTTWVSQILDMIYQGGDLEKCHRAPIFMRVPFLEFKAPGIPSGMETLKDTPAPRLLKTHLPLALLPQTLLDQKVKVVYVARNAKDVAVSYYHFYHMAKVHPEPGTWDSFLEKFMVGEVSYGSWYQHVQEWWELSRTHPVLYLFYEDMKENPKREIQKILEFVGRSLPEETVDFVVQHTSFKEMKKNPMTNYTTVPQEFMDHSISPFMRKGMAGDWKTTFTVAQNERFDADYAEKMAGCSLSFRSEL
Sequence of UniProt Q9Y5L4 (Q9Y5L4 whole entry, looked up): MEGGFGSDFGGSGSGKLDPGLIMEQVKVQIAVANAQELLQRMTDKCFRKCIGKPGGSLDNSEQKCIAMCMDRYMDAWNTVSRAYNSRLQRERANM
Sequence of UniProt Q9Y5J6 (Q9Y5J6 whole entry, looked up): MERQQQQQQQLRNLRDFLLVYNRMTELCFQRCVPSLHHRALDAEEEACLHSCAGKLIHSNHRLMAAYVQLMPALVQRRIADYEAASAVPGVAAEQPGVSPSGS

| Target | log2 fold change |
| --- | --- |
| STK38 (UniProt Q15208) | -0.089 (inactive) |
| TBC1D24 (UniProt Q9ULP9) | -0.09 (inactive) |
| SMARCA4 (UniProt P51532) | -0.397 (inactive) |
| TAOK3 (UniProt Q9H2K8) | 0.007 (inactive) |
| SP100 isoform 4 (UniProt P23497) | -0.015 (inactive) |
| SLC35B4 (UniProt Q969S0) | -0.02 (inactive) |
| TBRG4 (UniProt Q969Z0) | -0.624 (inactive) |
| TIMM10B (UniProt Q9Y5J6) | -0.197 (inactive) |
| SMIM20 isoform 2 (UniProt Q8N5G0) | 0.024 (inactive) |
| SPTBN4 (UniProt Q9H254) | -0.671 (active) |
| TGFBI (UniProt Q15582) | -0.044 (inactive) |
| STARD3NL (UniProt O95772) | -0.432 (active) |
| TJP1 (UniProt Q07157) | -0.003 (inactive) |
| TANGO6 (UniProt Q9C0B7) | -0.098 (inactive) |
| TANK (UniProt Q92844) | 0.007 (inactive) |
| SRC isoform 2 (UniProt P12931) | 0.159 (inactive) |
| SUOX (UniProt P51687) | 0.042 (inactive) |
| SNRNP40 (UniProt Q96DI7) | 0.177 (inactive) |
| SNX11 (UniProt Q9Y5W9) | -0.218 (inactive) |

| Target | log2 fold change |
| --- | --- |
| TIMM13 (UniProt Q9Y5L4) | 0.048 (inactive) |
| TATDN2 (UniProt Q93075) | 0.058 (inactive) |
| SRSF9 (UniProt Q13242) | 0.019 (inactive) |
| SLC35F6 (UniProt Q8N357) | -0.22 (inactive) |
| SMCHD1 (UniProt A6NHR9) | -0.067 (inactive) |
| SP3 (UniProt Q02447) | -0.006 (inactive) |
| TBC1D20 isoform 3 (UniProt Q96BZ9) | -0.099 (inactive) |
| SYK (UniProt P43405) | 0.128 (inactive) |
| TIMM29 (UniProt Q9BSF4) | 0.071 (inactive) |
| SMARCE1 (UniProt Q969G3) | -0.128 (inactive) |
| SRSF6 (UniProt Q13247) | -0.086 (inactive) |
| SRSF4 (UniProt Q08170) | -0.174 (inactive) |
| SULT1A1 (UniProt P50225) | -0.104 (inactive) |
| SLC27A4 (UniProt Q6P1M0) | -0.11 (inactive) |
| SSB (UniProt P05455) | -0.038 (inactive) |
| TLK2 isoform 2 (UniProt Q86UE8) | 0.011 (inactive) |
| TMBIM1 (UniProt Q969X1) | -0.066 (inactive) |
| STK11IP (UniProt Q8N1F8) | -0.932 (active) |
